# Source: PubChem BioAssay
# Compounds with a hit are over-represented: about 2.8% of the library has one in this group of screens.
# TSG101-PTAP inh – TSG101-PTAP interaction inhibition, HIV-1 budding | Q99816 | Fluorescence polarization, FITC-PTAP peptide/Tsg101, 20 min | Potency, µM (highest dose often 115 µM), actives largely listed as inhibitors | 44,000 tested, under 10 active
#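 FITC-labeled PTAP peptide (50 nM final) binding to Tsg101 binding domain (10 uM final) read by fluorescence polarization after 20 min at r.t. in HEPES pH 7.5 buffer. Actives by CRC class, <25 µM.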
# GALC G270D act – enhancers of human galactocerebrosidase G270D mutant activity in cells | hit rate 0.1% among 45,000 | P54803 | Potency, µM (series often up to 57.5 µM), usual class: activators | AID 1159614 | 145M-Twi-hGALC-G270D cells (Twitcher mouse brain line with human GALC G270D), HMU-beta-Gal fluorescence, 48 h; note: nearly all actives have a fitted effect of over 65% in size
#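 Fluorogenic HMU-b-Gal hydrolysis (0.1 mM final, pH 5.2 citrate-phosphate with 1 mg/mL sodium taurocholate; carbonate stop buffer) measures mutant GALC activity after compound treatment of live 145M-Twi Twitcher brain cells stably carrying human GALC-G270D, with wild-type GALC line alongside; activation sought.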
# FH mod – Identification of activators of human fumarate hydratase by quantitative high-throughput screening | Potency, µM (series often up to 79.9 µM), usual class: inhibitors | hit rate 0.22% among 54,000 | FH coupled MDH/diaphorase resazurin fluorescence, 15 min; note: the screen sought activators but most active calls are inhibition curves; nearly all actives have a fitted effect of over 45% in size
# GPR32 ag – agonists of human resolvin D1 receptor DRV1 (GPR32). O75388. CHO-K1 GPR32 beta-arrestin PathHunter luminescence, 90 min; zero percent set by DMSO-only wells. activation, % at 76.9 µM. hit rate 2.5% among 48,000. AID 1346428;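 active = activation of at least 60% and not above a set upper limit, about 1 call in 100 departs from these limits; inconclusive = activation of 40% to 60%, or above that upper limit; inactive = activation under 40%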
# Target sequence (O75388 whole entry, looked up): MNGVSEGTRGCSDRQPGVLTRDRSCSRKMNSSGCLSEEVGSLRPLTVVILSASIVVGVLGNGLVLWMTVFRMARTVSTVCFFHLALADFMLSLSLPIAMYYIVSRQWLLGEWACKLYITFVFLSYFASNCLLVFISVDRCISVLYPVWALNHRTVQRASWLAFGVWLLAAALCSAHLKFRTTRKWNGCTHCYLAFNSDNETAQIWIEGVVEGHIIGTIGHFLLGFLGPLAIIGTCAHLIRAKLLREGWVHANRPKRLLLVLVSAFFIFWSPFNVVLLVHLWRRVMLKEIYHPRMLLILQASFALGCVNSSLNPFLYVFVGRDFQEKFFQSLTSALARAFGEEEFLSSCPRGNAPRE
#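 Using DMSO wells as EC0, agonist-induced signal was taken as chemiluminescence from beta-Gal reconstituted upon beta-arrestin recruitment to GPR32 in CHO-K1 cells after 90 min compound treatment.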
# GALK inhibitor – inhibits human galactokinase; P51570; recombinant GALK, Kinase-Glo ATP luminescence, 1 h; Potency, µM (top dose mostly 57.5 µM), usual class: inhibitors; 44,000 tested, under 10 active
#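 5 nM GALK with 35 µM ATP and 100 µM galactose in HEPES pH 8.0, MgCl2, NaCl, DTT, BSA; 1 h RT reaction, remaining ATP detected by Kinase-Glo Plus luminescence after 10 min; qHTS concentration series.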
# B2AR arrestin ag – agonists recruiting beta-arrestin to human beta2-adrenergic receptor | P07550 | HTLA Tango cells, beta-arrestin recruitment, luciferase luminescence, 18 h | Potency, µM (titrated, usually from 46.1 µM), actives largely listed as activators | 44,000 tested, under 10 active
#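 Luminescence read-out: arrestin recruitment to recombinant beta2-AR releases tTA, inducing luciferase. Cells exposed 18 hr at 37 degrees C to up to 46 microM compound; %Activity from corrected signal, concentration-response curves classified by r2, magnitude and efficacy.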
# Numbers stand for hits; – = inactive; ? = inconclusive; · = no result shown. Unless noted, calls come from the whole dose curve; as a rule, active = well fitted curve in the direction sought with a large enough effect; inconclusive = small, poorly fitted or top-dose-only effect, or another doubt; inactive = no such curve, though single readings can be large; an effect the other way counts as inactive or inconclusive.
SMILES,TSG101-PTAP inh,GALC G270D act,FH mod,GPR32 ag,GALK inhibitor,B2AR arrestin ag
Cc1cccc(N(C)S(=O)(=O)c2nnc(NC(=O)c3cccs3)s2)c1,–,–,–,73,–,–
COc1ccc(NC(=O)C(=O)Nc2ccc3nc4n(c(=O)c3c2)CCCCC4)c(OC)c1,–,–,–,–,–,–
O=C(NCCc1ccccc1)c1ccc2c(c1)N(Cc1ccc(F)cc1Cl)C(=O)CS2,–,–,–,108,–,–
CCOc1ccc(NC(=O)c2sc3ccccc3c2Cl)cc1,–,·,·,69.9,–,–
COc1ccc(-n2c(SCC(=O)N3CCCc4ccccc43)nc3c([nH]c4ccccc43)c2=O)cc1,–,–,–,–,–,–
CCc1ccc(CNC(=O)CSc2cc(=O)n(CC)c3ccccc23)cc1,–,–,–,60.5,–,–
COc1ccc2nc3n[nH]c(C)c3c(NCCOCCO)c2c1,·,·,–,·,·,·
Clc1ccc(-c2noc3ncnc(N4CCCCC4)c23)cc1,–,–,–,83,–,–
COc1ccc(-n2c(SCC(=O)N3CCc4ccccc43)nc3c([nH]c4ccccc43)c2=O)cc1,–,–,–,110,–,–
CCN(CC)c1ccc(NC(=O)c2sc3ccccc3c2Cl)cc1,–,–,–,–,–,–
O=C(COc1ccc(F)cc1)Nc1ccc2nc(SCc3ccccc3)sc2c1,–,–,–,–,–,–
COc1cc(C(C)=O)ccc1OCCCN1CCC(c2noc3cc(F)ccc23)CC1,·,–,–,71,·,·
CCOc1ccc(CNC(=O)CSc2cc(=O)n(CC)c3ccccc23)cc1,–,–,–,–,–,–
O=C1NC(Nc2ccccc2)=N/C1=C\c1ccc2c(c1)OCO2,·,·,–,·,·,·
C/C(=N\O)[C@@H](C)NCC(C)(C)CN[C@H](C)/C(C)=N/O,·,–,–,118.4,·,·
CCCCN(CC)C(=O)c1cc2c(=O)n3cccc(C)c3nc2s1,–,25µM,?,?,–,–
CCCN(C(=O)Cc1c(C(=O)O)[nH]c2ccc(Cl)cc12)c1ccc(OCC)cc1,–,–,–,?,–,–
CC(C)c1nnc(NC(=O)c2nc(SCc3ccc(F)cc3)ncc2Cl)s1,–,–,–,109.1,–,–
CCn1c(=O)cc(SCC(=O)NCc2ccc(OC)cc2OC)c2ccccc21,–,–,–,–,–,–
COc1c(Nc2ncc(Cl)c(N[C@H]3[C@H](C(N)=O)[C@@H]4C=C[C@@H]3C4)n2)ccc2c1CCC(N1CCOCC1)CC2 (some centres undefined),·,·,–,·,·,·
CCN(CC)CCCNC(=O)c1ccc2c(c1)NC(=O)C(CS(=O)(=O)Cc1cccc(Br)c1)N2 (centres undefined),–,35µM,–,–,–,–
O=C1C(SCCO)=C(SCCO)C(=O)c2ccccc21,·,·,7.9µM,–,·,·
C#C[C@]1(O)CC[C@H]2[C@@H]3[C@H](C)CC4=C(CCC(=O)C4)[C@H]3CC[C@@]21C,·,–,–,99,·,·
COc1cc(NS(=O)(=O)c2cc(Br)cc3c2N(C(=O)C2CC2)CC3)cc(OC)c1,–,–,–,–,–,–
CC(=O)c1ccc(NS(=O)(=O)c2cccc(S(=O)(=O)c3ccc(Cl)cc3)c2)cc1,–,–,–,61.4,–,–
CC1=CC2=C(C)C(=O)C(C)(O)C(O)C2CO1 (centres undefined),·,·,–,·,·,·
